Reference: PubChem BioAssay (EPA / NIEHS)
“And” between values parts separate entries of the source, which are not always exact repeats. Equal entries are not always repeated. Some structures have more than one record in an assay (separate samples or runs), and their calls can disagree. The source made the active and inactive calls. The calls were made as follows: active = hit-call score of the fitted dose curve at least 0.9, where 1 is the maximum; inactive = score below 0.9.

The molecules below were run against Hypoxia-inducible factor 1-alpha (Homo sapiens) (UniProt Q16665) (assay: ATG_HIF1a_CIS: Attagene CIS-FACTORIAL HepG2 Assay for human Hypoxia Inducible Factor 1 (HIF1A) (AID 2282951)). Conditions: HepG2 Attagene cis-factorial HIF1a reporter transcription; actives raise or lower the signal.
Protocol: ATG_CIS is a cell-based, multiplexed-readout assay that uses HepG2, a human liver cell line, with measurements taken at 24 hours after chemical dosing in a 24-well plate.ATG_HIF1a_CIS is one of 52 assay component(s) measured or calculated from the ATG_CIS assay. It is designed to make measurements of mRNA induction, a form of inducible reporter, as detected with fluorescence intensity signals by Reverse transcription polymerase chain reaction (RT-PCR) and Capillary electrophoresis technology.Data from the assay component ATG_HIF1a_CIS was analyzed into 1 assay endpoint. This assay endpoint, ATG_HIF1a_CIS, was analyzed with bidirectional fitting relative to DMSO as the negative control and baseline of activity. Using a type of inducible reporter, measures of mRNA for gain or loss-of-signal activity can be used to understand the reporter gene at the transcription factor-level as they relate to the gene HIF1A. Furthermore, this assay endpoint can be referred to as a primary readout, because this assay has produced multiple assay endpoints where this one serves a reporter gene function. To generalize the intended target to other relatable targets, this assay endpoint is annotated to the dna binding intended target family, where the subfamily is basic helix-loop-helix protein.
Human liver HepG2 cells are transiently transfected with multiple reporter transcription units (MRTUs) in 6-well plates using FuGene 6 reagent (Roche; 3 ml FuGene/1 mg DNA). The MRTU constructs are regulated by a cis-regulating element (promoter). […] A major difference between the CIS and TRANS system is that in CIS activities of endogenous TFs are measured, whereas the TRANS assay evaluates changes in activities of exogenous, chimeric NR-Gal4 proteins. […] At the end of 24 hour incubation, total RNA was isolated using TriZol reagent (Invitrogen). The isolated RNA is then reverse-transcribed using oligo(dT) primer and Mo-MLV reverse transcriptase (Invitrogen) with DNAse I (Ambion) treatment for 30 min. The one-tenth of the produced cDNA was amplified by PCR using Taq DNA polymerase (Invitrogen) and two reporter sequence-specific primers. The PCR products were fluorescently labeled by primer extension with 6-arboxyfluorescein (6-FAM) 5'-labeled reporter sequence-specific primer (2 min at 95 C, 20 s at 68 C and 10 min at 72 C) and these products were digested with 5U of HpaI (New England Biolabs) for 2h at 37 C. The fragments were purified using Qiaquick PCR columns (Qiagen), analyzed on an ABI 3130xL genetic analyzer (Applied Biosystems) with peak positions identified by using a set of X-rhodamine (ROX)-labeled MapMarker1000 molecular weight standards (BioVentures). The raw capillary electrophoresis data was processed using Attagraph software (Attagene).

Chain of Hypoxia-inducible factor 1-alpha (Homo sapiens) (Q16665 whole entry, looked up): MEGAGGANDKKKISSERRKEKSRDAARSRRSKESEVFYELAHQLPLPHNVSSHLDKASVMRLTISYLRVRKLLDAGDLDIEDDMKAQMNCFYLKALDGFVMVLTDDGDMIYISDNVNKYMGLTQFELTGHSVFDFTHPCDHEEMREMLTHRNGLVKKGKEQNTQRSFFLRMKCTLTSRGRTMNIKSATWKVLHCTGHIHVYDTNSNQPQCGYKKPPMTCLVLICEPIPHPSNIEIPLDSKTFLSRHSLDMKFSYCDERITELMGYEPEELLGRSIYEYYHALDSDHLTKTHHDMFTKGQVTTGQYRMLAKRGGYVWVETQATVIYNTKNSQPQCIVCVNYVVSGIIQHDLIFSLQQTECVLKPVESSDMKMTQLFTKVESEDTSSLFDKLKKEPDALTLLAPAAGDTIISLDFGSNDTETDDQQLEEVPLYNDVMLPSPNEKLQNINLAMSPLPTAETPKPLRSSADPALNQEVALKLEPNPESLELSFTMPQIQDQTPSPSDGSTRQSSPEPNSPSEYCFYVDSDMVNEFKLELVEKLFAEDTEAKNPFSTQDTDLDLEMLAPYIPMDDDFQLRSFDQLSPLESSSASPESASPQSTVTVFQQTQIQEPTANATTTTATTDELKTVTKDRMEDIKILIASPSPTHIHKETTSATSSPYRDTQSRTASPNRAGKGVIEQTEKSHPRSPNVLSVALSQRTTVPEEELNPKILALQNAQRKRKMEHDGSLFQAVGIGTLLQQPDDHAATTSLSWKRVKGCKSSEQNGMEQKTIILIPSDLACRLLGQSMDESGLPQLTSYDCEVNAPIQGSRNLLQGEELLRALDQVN

Row | Compound | outcome | AC50
1 | CCCCCCCCCC | inactive | 
2 | c1ccc2ncccc2c1 | inactive | 
3 | CCCCCCCCCCCCCCO | inactive | 
4 | O=C(O)c1cccc(C(=O)O)c1 | inactive | 
5 | CC(C)CCCCCCOC(=O)C1CCCCC1C(=O)OCCCCCCC(C)C (stereo not given) | inactive | 
6 | Cc1nccn1-c1ccc(Sc2cccc(C3(C(N)=O)CCOCC3)c2)cc1 | inactive | 
7 | CCCCCOC(C)=O | inactive | 
8 | CCCCCCOC(=O)CC(CC(=O)OCCCCCC)(OC(=O)CCC)C(=O)OCCCCCC | inactive | 
9 | S=P(N1CC1)(N1CC1)N1CC1 | inactive | 
10 | FC(F)=C(F)C(F)(F)C(F)(F)C(F)(F)C(F)(F)C(F)(F)C(F)(F)F | inactive | 
11 | OC(CCl)CCl | inactive | 
12 | COS(C)(=O)=O | inactive | 
13 | O=S(=O)(O)c1ccc(N=Nc2c(O)ccc3cc(S(=O)(=O)O)ccc23)cc1 | inactive | 
14 | CCCCCCCC1CCC(=O)O1 (stereo not given) | inactive | 
15 | CCCc1ccccc1 |  | 60.7 µM (active)
16 | CC[C@H](C)C(=O)O[C@H]1C[C@H](O)C=C2C=C[C@H](C)[C@H](CC[C@@H](O)C[C@@H](O)CC(=O)O)[C@H]21 | inactive | 
17 | CNC(C)=O | inactive | 
18 | CCn1nc(C)c2c1C(=O)NCC(c1ccc(O)cc1)=N2 | inactive | 
19 | CCCCCCCC/C=C\CCCCCCCC(=O)OC[C@@H](O)[C@H]1OC[C@H](O)[C@H]1O | inactive | 
20 | CCc1cccc(CC)c1N | inactive | 

Row | Compound | outcome | AC50
21 | C[Si](C)(C)C(F)(F)C(F)(F)C(F)(F)F | inactive | 
22 | OCCOCCOCCO | inactive | 
23 | O=C(O)c1ccc2c(c1)nc(C(=O)NC1CCN(C3CC3)CC1)n2Cc1cc(-c2ccc(Cl)s2)on1 | inactive | 
24 | O=C(NO)C1(NS(=O)(=O)c2ccc(Oc3ccc(F)cc3)cc2)CCOCC1 | inactive | 
25 | OCCC(F)(F)C(F)(F)C(F)(F)C(F)(F)F | inactive | 
26 | C[C@]12C=CC(=O)C=C1CC[C@H]1[C@@H]3C[C@@H](O)[C@](O)(C(=O)CO)[C@@]3(C)C[C@H](O)[C@@]12F | inactive | 
27 | NC(N)=O | inactive | 
28 | CCc1ccc(O)c(C(C)(C)C)c1 |  | 56.3 µM (active)
29 | NCC(F)(F)C(F)(F)C(F)(F)C(F)(F)F | inactive | 
30 | COc1cc2c(c(OC)c1OC)-c1ccc(OC)c(=O)cc1[C@@H](NC(C)=O)CC2 |  | 0.619 µM (active)
31 | OCc1c[nH]c2ccccc12 | inactive | 2.91 µM (active) and 19.8 µM (active) and 1.45 µM (active)
32 | CCCCCCCCCCCCCCCCOS(=O)(=O)O | inactive | 
33 | CCCCN1C(=O)[C@@H]([C@H](O)C2CCCCC2)NC(=O)C12CCN(Cc1ccc(Oc3ccc(C(=O)O)cc3)cc1)CC2 | inactive | 
34 | Cc1nc(-c2ccccn2)ncc1C(=O)Nn1cc(C)c2cc(F)ccc21 |  | 48 µM (active)
35 | NC(=O)N(O)[C@@H]1COc2cc(OCc3ccccc3)ccc21 | inactive | 
36 | O=c1[nH]cnc2c1ncn2[C@H]1CC[C@@H](CO)O1 | inactive | 
37 | CCOC(N)=O | inactive | 
38 | COCc1nnc(-c2ccc[n+]([O-])c2)n1-c1c(Cl)c(Cl)cc2[nH]c(=O)c(=O)[nH]c12 | inactive | 
39 | OC(Cn1cncn1)(Cn1cncn1)c1ccc(F)cc1F | inactive | 
